# In all, about 52,000 sequences went through this assay and about 210 (0.4%) were called active. Many of the other results were omitted from the sample, so actives are more common in it than they were. Values without a mark were called inactive.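 Rule for the calls: active = gene whose silencing raises cell survival under the drug, median off-target-corrected z-score across its silencing RNAs 2 or more; inactive = the rest.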
# Experiment: Resistance to Poly (ADP-Ribose) Polymerase inhibitor: Gene Identification via Genome-wide siRNA Screen
# Conditions: mouse BRCA2 R2336H ES cells, olaparib, CellTiter-Glo viability; hits give high values
# Procedure, shortened: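 Mouse BRCA2 R2336H ES cells were reverse-transfected with siRNA (20 nM final), treated at 48 h with 500 nM olaparib, and read by CellTiter-Glo after 72 h. Scores: MAD-based z per siRNA, median per gene, seed off-target correction.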
row,Sequence,z-score
1,GGAUUCGGAAUACUACGAUTT against Abo,1.79
2,GCUAGGAAGAGAGUGAUCUTT against Alg1,-0.838
3,GGAUCCAAGUUCCUGGCUCTT against A330096I21Rik,-0.601
4,GGGCUAUUAAAUGAUUUCATT against Pax1,-0.101
5,GGUUUUAGAAGGGAAACAUTT against Ppp2r2c,-0.761
6,GCCUGGAUUCAGAAGCUACTT against Ugt1a1,0.72
7,GCGAGUUGGAAUUGAGAUCTT against Casp8,0.155
8,GGAUCUAUAAGGACUACAUTT against Bmp7,-0.68
9,GCAGAAUGGUAAAUCCGAUTT against Mc5r,1.96
10,GGAAGGAAGAAAAAAUAGUTT against Acat1,-0.146
11,CGAAAAUCAAGGGAGCUCATT against Rnf19,-0.128
12,GGCAUUGUGAAGCUGAAACTT against Ptpn9,1.93 (active)
13,CCAGUUGGAAAUAUGACGATT against 2510002A14Rik,0.99
14,GGUCUUUUGGAAUCUCUGGTT against Crip3,1.26 (active)
15,GGGAUCCGAAUUCUGACCATT against 2010305C02Rik,1.23
16,GGGUUAUACCAAGUCCAUUTT against Mapk1,3.33 (active)
17,GGAAGAGAGAUGGAAAAAATT against Gcnt1,-0.555
18,CCAUGUCCAAUGAGGACUUTT against Htr1b,1.74 (active)
19,CCAAGUUUUUAUGCAGAUATT against Pip5k1a,-1.31
20,GGCCUUCAAUCACCUAGAGTT against Pde6g,2.23 (active)
21,GGUGCAGUUUAAGAGAGAATT against C630016B22Rik,0.153
22,GGAAGUUCAACACCUCCAGTT against BC023296,-0.673
23,GGCAUAACUGAUCAUACGCTT against Foxp3,1.06
24,GGACCUAUUUCUCUGCUCCTT against E330026B02Rik,-0.251
25,GGAGCUCAACAAGUUGCUUTT against Hist1h2aa,-0.0931

row,Sequence,z-score
1,GGUUGAACCCACUCUGCAATT against Olfr1113,-2.16
2,GCCUCACAACUCUUACACCTT against Ptprc,0.888
3,CCUUAUUUUACGGAACUGCTT against Olfr1018,0.819
4,GCCGUUUUAUUCACGUGAATT against 1810033M07Rik,-0.105
5,GGGAUGUAUUAGUGAAAGGTT against Dm15,-0.213
6,CCACUUUUAAAGGAAUGUGTT against Ncoa1,-0.0128
7,GGGCAUAGAGUCUCAAACUTT against Ptger1,0.492
8,CGUCUCAACAGAGUUGGAGTT against Hrmt1l1,0.151
9,GGAGAUGUGUGCUAUGUGGTT against Gzmb,-1.14
10,CCAACUUUCUCUUAGGAAATT against Gm580,0.9
11,CCGAAAGAACACAAUCUAUTT against Ifi16,-0.1
12,GGAGUGAUUAACCUAACUCTT against Crip3,-0.183 (active)
13,GGUUGCACUUUUUCAUAGUTT against Bcl2l2,2.83 (active)
14,GCUCUCACACCCUUAUGUATT against Sdfr1,-1.45
15,GGGAUUUAACAACAUGUAATT against Slc20a1,2.29 (active)
16,GGAGAUAAAGUCUUAUCACTT against 9130017N09Rik,0.803
17,GGCUUAUGUCCCAAAGCUATT against Nexn,1.35
18,GGCUAGCUAACUAUCUCUGTT against 9230105I15Rik,0.89
19,CCAAGCAACACCACUCAUCTT against Centb2,-0.144
20,CGUGUAAAAGCCGGAUUGATT against 1500015L24Rik,0.909
21,GGUGUCUUAAAGCUGAAAUTT against E2f5,2.8
22,GCAGGUUAAGUAGCUGACATT against Dnclic2,-1.28
23,CCUAAAACUCACCAUAGAGTT against Nfatc3,-0.0858
24,GGACCCAUGAGGUUAACUUTT against D15Ertd781e,-1.18

# Source: PubChem BioAssay AID1347423 (Functional Genomics Laboratory (NCATS/FGL), 2020)
